{"source": "the supplement of paper PMC4466140", "assay_in_all_cases": "SPOT peptide array binding signal intensity (averaged, normalized) (arbitrary units (background-subtracted, floor 0; scale differs between SH3 domains)); higher = stronger binding of the SH3 domain to the peptide", "key": {"AgAbp1": {"target": "AgAbp1", "method_in_brief": "(§1)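 The binding signal is the normalized, background-subtracted spot intensity averaged over replicates; its arbitrary units differ between domains. It was obtained by incubating 10 μg/ml GST-fused SH3 domains from four yeast species overnight at 4°C in TBS-based blocking buffer on cellulose membranes with synthetic 15-mer peptides, cysteines replaced by serines, then detecting with anti-GST antibody, HRP anti-mouse secondary and luminol.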"}, "AgBbc1": {"target": "AgBbc1", "method_in_brief": "as §1"}, "AgBem1-D1": {"target": "AgBem1-D1", "method_in_brief": "as §1"}, "AgBzz1-D1": {"target": "AgBzz1-D1", "method_in_brief": "as §1"}, "AgBzz1-D2": {"target": "AgBzz1-D2", "method_in_brief": "as §1"}, "AgCyk3": {"target": "AgCyk3", "method_in_brief": "as §1"}, "AgFus1": {"target": "AgFus1", "method_in_brief": "as §1"}, "AgHof1": {"target": "AgHof1", "method_in_brief": "as §1"}, "AgHse1": {"target": "AgHse1", "method_in_brief": "as §1"}, "AgLsb1": {"target": "AgLsb1", "method_in_brief": "as §1"}, "AgLsb4": {"target": "AgLsb4", "method_in_brief": "as §1"}, "AgMyo5": {"target": "AgMyo5", "method_in_brief": "as §1"}, "AgNbp2": {"target": "AgNbp2", "method_in_brief": "as §1"}, "AgRvs167": {"target": "AgRvs167", "method_in_brief": "as §1"}, "AgSho1": {"target": "AgSho1", "method_in_brief": "as §1"}, "AgSla1-D1-D2": {"target": "AgSla1-D1-D2", "method_in_brief": "as §1"}, "AgSla1-D3": {"target": "AgSla1-D3", "method_in_brief": "as §1"}, "CaAbp1-D1": {"target": "CaAbp1-D1", "method_in_brief": "as §1"}, "CaAbp1-D2": {"target": "CaAbp1-D2", "method_in_brief": "as §1"}, "CaBbc1": {"target": "CaBbc1", "method_in_brief": "as §1"}, "CaBem1-D1": {"target": "CaBem1-D1", "method_in_brief": "as §1"}, "CaBzz1-D1": {"target": "CaBzz1-D1", "method_in_brief": "as §1"}, "CaBzz1-D2": {"target": "CaBzz1-D2", "method_in_brief": "as §1"}, "CaCyk3": {"target": "CaCyk3", "method_in_brief": "as §1"}, "CaFus1": {"target": "CaFus1", "method_in_brief": "as §1"}, "CaHof1": {"target": "CaHof1", "method_in_brief": "as §1"}, "CaHse1": {"target": "CaHse1", "method_in_brief": "as §1"}, "CaLsb1": {"target": "CaLsb1", "method_in_brief": "as §1"}, "CaLsb4": {"target": "CaLsb4", "method_in_brief": "as §1"}, "CaMyo5": {"target": "CaMyo5", "method_in_brief": "as §1"}, "CaNbp2": {"target": "CaNbp2", "method_in_brief": "as §1"}, "CaRvs167": {"target": "CaRvs167", "method_in_brief": "as §1"}, "CaRvs167-3": {"target": "CaRvs167-3", "method_in_brief": "as §1"}, "CaSho1": {"target": "CaSho1", "method_in_brief": "as §1"}, "CaSla1-D1-D2": {"target": "CaSla1-D1-D2", "method_in_brief": "as §1"}, "CaSla1-D3": {"target": "CaSla1-D3", "method_in_brief": "as §1"}, "ScAbp1": {"target": "ScAbp1", "method_in_brief": "as §1"}, "ScBbc1": {"target": "ScBbc1", "method_in_brief": "as §1"}, "ScBem1-D1": {"target": "ScBem1-D1", "method_in_brief": "as §1"}, "ScBzz1-D1": {"target": "ScBzz1-D1", "method_in_brief": "as §1"}, "ScBzz1-D2": {"target": "ScBzz1-D2", "method_in_brief": "as §1"}, "ScCyk3": {"target": "ScCyk3", "method_in_brief": "as §1"}, "ScFus1": {"target": "ScFus1", "method_in_brief": "as §1"}, "ScHof1": {"target": "ScHof1", "method_in_brief": "as §1"}, "ScHse1": {"target": "ScHse1", "method_in_brief": "as §1"}, "ScLsb1": {"target": "ScLsb1", "method_in_brief": "as §1"}, "ScLsb2": {"target": "ScLsb2", "method_in_brief": "as §1"}, "ScLsb3": {"target": "ScLsb3", "method_in_brief": "as §1"}, "ScLsb4": {"target": "ScLsb4", "method_in_brief": "as §1"}, "ScMyo3": {"target": "ScMyo3", "method_in_brief": "as §1"}, "ScMyo5": {"target": "ScMyo5", "method_in_brief": "as §1"}, "ScNbp2": {"target": "ScNbp2", "method_in_brief": "as §1"}, "ScPex13": {"target": "ScPex13", "method_in_brief": "as §1"}, "ScRvs167": {"target": "ScRvs167", "method_in_brief": "as §1"}, "ScSho1": {"target": "ScSho1", "method_in_brief": "as §1"}, "ScSla1-D1-D2": {"target": "ScSla1-D1-D2", "method_in_brief": "as §1"}, "ScSla1-D3": {"target": "ScSla1-D3", "method_in_brief": "as §1"}, "SpAbp1-D1": {"target": "SpAbp1-D1", "method_in_brief": "as §1"}, "SpBbc1": {"target": "SpBbc1", "method_in_brief": "as §1"}, "SpBzz1-D1": {"target": "SpBzz1-D1", "method_in_brief": "as §1"}}, "data": [{"binder": "TKPTPPPKPSHLKPK", "values": [{"measurement": "SPOT peptide array binding signal intensity", "setting": "AgAbp1", "result": 784}, {"measurement": "SPOT peptide array binding signal intensity", "setting": "AgBbc1", "result": 125}, {"measurement": "SPOT peptide array binding signal intensity", "setting": "AgBem1-D1", "result": "≤ 0"}, {"measurement": "SPOT peptide array binding signal intensity", "setting": "AgBzz1-D1", "result": 150}, {"measurement": "SPOT peptide array binding signal intensity", "setting": "AgBzz1-D2", "result": 13}, {"measurement": "SPOT peptide array binding signal intensity", "setting": "AgCyk3", "result": 0.5}, {"measurement": "SPOT peptide array binding signal intensity", "setting": "AgFus1", "result": "≤ 0"}, {"measurement": "SPOT peptide array binding signal intensity", "setting": "AgHof1", "result": 3.5}, {"measurement": "SPOT peptide array binding signal intensity", "setting": "AgHse1", "result": 18}, {"measurement": "SPOT peptide array binding signal intensity", "setting": "AgLsb1", "result": 0.5}, {"measurement": "SPOT peptide array binding signal intensity", "setting": "AgLsb4", "result": "≤ 0"}, {"measurement": "SPOT peptide array binding signal intensity", "setting": "AgMyo5", "result": "≤ 0"}, {"measurement": "SPOT peptide array binding signal intensity", "setting": "AgNbp2", "result": "≤ 0"}, {"measurement": "SPOT peptide array binding signal intensity", "setting": "AgRvs167", "result": 2.67}, {"measurement": "SPOT peptide array binding signal intensity", "setting": "AgSho1", "result": 72}, {"measurement": "SPOT peptide array binding signal intensity", "setting": "AgSla1-D1-D2", "result": "≤ 0"}, {"measurement": "SPOT peptide array binding signal intensity", "setting": "AgSla1-D3", "result": "≤ 0"}, {"measurement": "SPOT peptide array binding signal intensity", "setting": "CaAbp1-D1", "result": 655}, {"measurement": "SPOT peptide array binding signal intensity", "setting": "CaAbp1-D2", "result": 1210}, {"measurement": "SPOT peptide array binding signal intensity", "setting": "CaBbc1", "result": 159}, {"measurement": "SPOT peptide array binding signal intensity", "setting": "CaBem1-D1", "result": "≤ 0"}, {"measurement": "SPOT peptide array binding signal intensity", "setting": "CaBzz1-D1", "result": 1030}, {"measurement": "SPOT peptide array binding signal intensity", "setting": "CaBzz1-D2", "result": 357}, {"measurement": "SPOT peptide array binding signal intensity", "setting": "CaCyk3", "result": "≤ 0"}, {"measurement": "SPOT peptide array binding signal intensity", "setting": "CaFus1", "result": "≤ 0"}, {"measurement": "SPOT peptide array binding signal intensity", "setting": "CaHof1", "result": 1.5}, {"measurement": "SPOT peptide array binding signal intensity", "setting": "CaHse1", "result": 5.75}, {"measurement": "SPOT peptide array binding signal intensity", "setting": "CaLsb1", "result": 0.5}, {"measurement": "SPOT peptide array binding signal intensity", "setting": "CaLsb4", "result": "≤ 0"}, {"measurement": "SPOT peptide array binding signal intensity", "setting": "CaMyo5", "result": 1}, {"measurement": "SPOT peptide array binding signal intensity", "setting": "CaNbp2", "result": "≤ 0"}, {"measurement": "SPOT peptide array binding signal intensity", "setting": "CaRvs167", "result": 4}, {"measurement": "SPOT peptide array binding signal intensity", "setting": "CaRvs167-3", "result": 6}, {"measurement": "SPOT peptide array binding signal intensity", "setting": "CaSho1", "result": 44.5}, {"measurement": "SPOT peptide array binding signal intensity", "setting": "CaSla1-D1-D2", "result": 9.5}, {"measurement": "SPOT peptide array binding signal intensity", "setting": "CaSla1-D3", "result": 0.5}, {"measurement": "SPOT peptide array binding signal intensity", "setting": "ScAbp1", "result": 1010}, {"measurement": "SPOT peptide array binding signal intensity", "setting": "ScBbc1", "result": "≤ 0"}, {"measurement": "SPOT peptide array binding signal intensity", "setting": "ScBem1-D1", "result": 1.5}, {"measurement": "SPOT peptide array binding signal intensity", "setting": "ScBzz1-D1", "result": 4}, {"measurement": "SPOT peptide array binding signal intensity", "setting": "ScBzz1-D2", "result": 59.5}, {"measurement": "SPOT peptide array binding signal intensity", "setting": "ScCyk3", "result": "≤ 0"}, {"measurement": "SPOT peptide array binding signal intensity", "setting": "ScFus1", "result": 7.5}, {"measurement": "SPOT peptide array binding signal intensity", "setting": "ScHof1", "result": 2}, {"measurement": "SPOT peptide array binding signal intensity", "setting": "ScHse1", "result": 4}, {"measurement": "SPOT peptide array binding signal intensity", "setting": "ScLsb1", "result": 0.5}, {"measurement": "SPOT peptide array binding signal intensity", "setting": "ScLsb2", "result": "≤ 0"}, {"measurement": "SPOT peptide array binding signal intensity", "setting": "ScLsb3", "result": 1800}, {"measurement": "SPOT peptide array binding signal intensity", "setting": "ScLsb4", "result": "≤ 0"}, {"measurement": "SPOT peptide array binding signal intensity", "setting": "ScMyo3", "result": 0.5}, {"measurement": "SPOT peptide array binding signal intensity", "setting": "ScMyo5", "result": "≤ 0"}, {"measurement": "SPOT peptide array binding signal intensity", "setting": "ScNbp2", "result": 13}, {"measurement": "SPOT peptide array binding signal intensity", "setting": "ScPex13", "result": 981}, {"measurement": "SPOT peptide array binding signal intensity", "setting": "ScRvs167", "result": 4.17}, {"measurement": "SPOT peptide array binding signal intensity", "setting": "ScSho1", "result": 1320}, {"measurement": "SPOT peptide array binding signal intensity", "setting": "ScSla1-D1-D2", "result": 11}, {"measurement": "SPOT peptide array binding signal intensity", "setting": "ScSla1-D3", "result": 1.75}, {"measurement": "SPOT peptide array binding signal intensity", "setting": "SpAbp1-D1", "result": 481}, {"measurement": "SPOT peptide array binding signal intensity", "setting": "SpBbc1", "result": 0.5}, {"measurement": "SPOT peptide array binding signal intensity", "setting": "SpBzz1-D1", "result": 344}]}]}
